# Measurements reported in PubChem BioAssay AID504834 (National Center for Advancing Translational Sciences (NCATS), 2011).
# Screen size: about 320,000 compounds; about 22,000 (6.9%) were called active. Roughly 27% stayed inconclusive and do not appear here. The call rests on the fitted dose curve; in most records, active means well fitted inhibition curve with a large enough effect; inconclusive means small, poorly fitted or top-dose-only effect, or another doubt; inactive means no such curve, though single readings can be large or run the other way. The sample as a whole holds a higher share of actives than the screen did.
# Test: Primary qHTS for delayed death inhibitors of the malarial parasite plastid, 96 hour incubation
# Details: P. falciparum luciferase reporter growth; series mostly up to 28.7 µM; activity change, negative = inhibition: at the top concentration
# Procedure, shortened: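 Cell-based qHTS: luciferase-tagged P. falciparum in erythrocytes (2% hematocrit, 0.05% parasitemia final) incubated with compounds for 96 hours, 37 C, 5% CO2; luciferase detection reagent then added and luminescence measured.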
# On the % scale 0 is the no-effect control and ±100 the full control effect; potency means the concentration at half of the fitted maximal effect.
SMILES,"activity change, negative = inhibition",Potency
Cc1nc2nc(SCC(=O)Nc3cccc(F)c3)[nH]c2cc1Br,16.6% (inactive),
CCOc1ccc(N(C(=O)c2snc(C(N)=O)c2N)C(C(=O)NCC2CCCO2)c2c[nH]c3ccccc23)cc1 (stereo not drawn),2% (inactive),
COC(=O)c1ccc(C(NC(=O)OCc2ccccc2)/C(C)=C/[C@@H](C)C(=O)NCc2ccc(OC)c(OC)c2)cc1 (stereo partly drawn),,11.7 µM (active)
O=S(=O)(NC1CCCC1)c1ccc(-n2cnnn2)cc1,0.984% (inactive),
CCOc1ccc(OCC(=O)Nc2c3c(nn2C(C)(C)C)CS(=O)(=O)C3)cc1,8.15% (inactive),
Cc1ccc(S(=O)(=O)N[C@@H](Cc2ccccc2)C(=O)N2CCC(C(=O)N[C@H](C(=O)O)C(C)O)CC2)cc1 (stereo partly drawn),4.81% (inactive),
COC(=O)c1sc(NC(=O)COC(=O)C2CCC2)c(C(=O)OC)c1C,-1.55% (inactive),
COc1ccc(N2C(=O)C(CC(=O)Nc3ccccc3)N(Cc3ccc(OC)c(OC)c3)C2=O)cc1 (stereo not drawn),10.9% (inactive),
Cc1cccc(NC(=O)Nc2nnc(-c3ccccc3)o2)c1,4.59% (inactive),
CCOC(=O)c1cnc(SC)nc1Sc1ccc(Cl)cc1Cl,,9.28 µM (active)
O=C(Nc1ccccc1C(=O)N1CCCCCC1)c1ccccc1Cl,21.4% (inactive),
CCc1noc(C)c1C(=O)Nc1nc(-c2ccccc2)cs1,50.8% (inactive),
O=c1cc(Cl)c2ccccc2n1-c1ccccc1,0.294% (inactive),
O=C(CS(=O)(=O)c1cn(Cc2cccc(F)c2)c2ccccc12)N1CCCCC1,94.6% (inactive),
Cc1ccc(CNC(=O)c2cccc3c2C(=O)c2ccc(N4CCC(C)CC4)cc2S3(=O)=O)cc1,3.93% (inactive),
COc1ccc2[nH]c(C)c(CCN(Cc3cccs3)C(=S)Nc3ccccc3OC)c2c1,,13.1 µM (active)
Cc1ccc(NC(=O)N2CCC(c3nc4c(nnn4Cc4c(F)cccc4Cl)c(=O)[nH]3)CC2)cc1,,9.28 µM (active)
O=C1/C(=C/c2cccs2)SC(=S)N1C1CCS(=O)(=O)C1 (stereo not drawn),-41.9% (inactive),
COc1ccc(C(=O)Nc2ccc3nc(N4CCCCC4)cc(C)c3c2)cc1OC,,11.7 µM (active)
Cc1ccc2[nH]c(=O)c(CN(C)S(=O)(=O)c3cccc4nonc34)cc2c1,-24.7% (inactive),
O=C(NCCCc1ccccc1)C1CCC(=O)N(CCc2ccc(Cl)cc2)C1 (stereo not drawn),-0.691% (inactive),
Cc1c(S(=O)(=O)NCc2ccccc2)c(=O)n(C)c(=O)n1C,11.9% (inactive),
COc1ccc(CCn2c(=N)c(C(=O)NCc3ccco3)cc3c(=O)n4cccc(C)c4nc32)cc1,,0.586 µM (active)
Cn1c(=O)c2ccccc2n(CC(=O)Nc2ccc3c(c2)OCCO3)c1=O,1.42% (inactive),
O=C(NCC1CCCO1)c1cc2c(s1)CCCC2 (stereo not drawn),282% (inactive),
CCSc1nnc(SCC(=O)NNC(=O)c2ccccc2F)s1,26.7% (inactive),
CS(=O)(=O)c1ccc(C(=O)OCC(=O)NNC(=O)COc2ccc(Cl)cc2)cc1,-3.01% (inactive),
COc1cccc(NC(=O)c2cc(S(=O)(=O)N3CCc4ccccc43)cn2C)c1,2.69% (inactive),
